Screens deposited in PubChem by National Center for Advancing Translational Sciences (NCATS).
Shown are actives, neighbours in structure and some others; about 3.1% of the full set was active somewhere.
Tau FP inhib = tau fibrillization inhibition (FP) | P10636 | K18 P301L tau heparin fibrillization, Alexa594 FP, 6 h | AID 1468 | Potency, µM (highest dose often 57.7 µM), hits mostly inhibitors | hit rate 0.39% among 280,000; note: nearly all actives have a fitted effect of over 55% in size
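Quantitative HTS format: compounds meet 15 uM recombinant K18 P301L tau and Alexa 594-tau tracer in 100 mM sodium acetate pH 7; 20 uM heparin triggers fibrillization at 37 C over 6 hr; FP gives the signal.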
TR SRC2 fluor cs = alters Texas Red total fluorescence, flagging assay interference. TRb/SRC2 Texas Red total fluorescence interference. Potency, µM (series often up to 106 µM). hit rate 0.29% among 280,000; active = well fitted curve in either direction with a large enough effect; inconclusive = small, poorly fitted or top-dose-only effect
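Human TRβ ligand-binding domain (0.6 uM) and Texas Red SRC2 peptide (20 nM) in Tris buffer with 1 uM T3 and 5% DMSO were incubated with pinned compound for 5 hr at ambient temperature. Total fluorescence was computed as S + 2P (555/632 nm).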
Tau fluor cs = counter-screen for tau fibril formation inhibitors; tau K18 P301L Alexa594 fluorescence, heparin fibrillization; Potency, µM (top dose mostly 57.7 µM); hit rate 0.93% among 280,000; AID 1463; note: nearly all actives have a fitted effect of over 55% in size
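Human tau K18 P301L (15 uM unlabeled, 0.24 uM Alexa 594-labeled) in 100 mM sodium acetate pH 7 with 20 uM heparin, 6 hr at 37 C. ThT 30 uM added, 1 hr ambient; Alexa 594 FP and total fluorescence read at 555/632 nm.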
RGS12 GoLoco inh = inhibitors of human Gai1-RGS12 GoLoco interaction (red fluorophore); P63096; Gai1:RGS12 GoLoco peptide FP, rhodamine, 10 min; Potency, µM (doses to about 61.6 µM), hits mostly inhibitors; hit rate 0.44% among 230,000; AID 880; active = well fitted inhibition curve with a large enough effect, not every such curve was filed as active; inactive = no such curve, though single readings can be large or run the other way; note: nearly all actives have a fitted effect of over 30% in size
Tau fibril ThT = blocks human tau fibril formation measured by thioflavin T. P10636. recombinant tau K18 P301L (four-repeat tau fragment), heparin-induced fibrillization, ThT fluorescence. Potency, µM (series often up to 57.4 µM), hits mostly inhibitors. hit rate 2.1% among 270,000. AID 1460; note: nearly all actives have a fitted effect of over 55% in size
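Recombinant human tau K18 fragment […] carrying P301L, 15 uM unlabeled plus 0.24 uM Alexa 594-labeled, was fibrillized with 20 uM heparin in 100 mM sodium acetate pH 7 for 6 hr at 37 C; 30 uM ThT fluorescence read after 1 hr.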
TRb SRC2 PPI = inhibitors of human thyroid hormone receptor beta-SRC2 interaction. P10828. TRbeta-SRC2 peptide binding, fluorescence polarization; receptor liganded with 1 µM T3. Potency, µM (series often up to 106 µM), usual class: inhibitors. hit rate 0.065% among 280,000. AID 1469; note: nearly all actives have a fitted effect of over 50% in size
Target sequence (P10828 whole entry, looked up): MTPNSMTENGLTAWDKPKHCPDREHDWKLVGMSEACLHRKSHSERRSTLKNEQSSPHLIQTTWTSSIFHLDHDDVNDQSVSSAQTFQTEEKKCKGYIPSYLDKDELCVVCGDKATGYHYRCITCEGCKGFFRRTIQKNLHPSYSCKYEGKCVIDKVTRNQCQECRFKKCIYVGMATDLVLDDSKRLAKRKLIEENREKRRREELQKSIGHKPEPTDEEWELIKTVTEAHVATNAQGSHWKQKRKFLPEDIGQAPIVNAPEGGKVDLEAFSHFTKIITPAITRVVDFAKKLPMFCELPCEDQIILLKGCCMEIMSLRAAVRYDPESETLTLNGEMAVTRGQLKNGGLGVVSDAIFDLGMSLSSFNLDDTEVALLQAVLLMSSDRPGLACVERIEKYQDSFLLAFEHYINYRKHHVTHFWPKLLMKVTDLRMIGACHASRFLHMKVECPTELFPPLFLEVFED
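Read-out is fluorescence polarization (555 nm excitation, 632 nm emission) of a Texas Red SRC2 coactivator peptide; loss of signal reflects blocked binding to human TRb ligand-binding domain in the presence of 1 uM T3.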
Hits are given with their value; [ ] = dose if it differs, or a comment. Unless noted, calls come from the whole dose curve; as a rule, active = well fitted curve in the direction sought with a large enough effect; inconclusive = small, poorly fitted or top-dose-only effect, or another doubt; inactive = no such curve, though single readings can be large; an effect the other way counts as inactive or inconclusive.

For COC(=O)C1=C(C)NC(=O)/C1=C\c1ccc2c(c1)OCO2 the results were Tau FP inhib inactive, TR SRC2 fluor cs inactive, Tau fluor cs inactive, RGS12 GoLoco inh inactive, Tau fibril ThT 12.6µM and TRb SRC2 PPI inactive.
`O=c1c(N2CCN(c3ccccc3)CC2)csc2ccc(Cl)cc12` gave Tau FP inhib inactive, TR SRC2 fluor cs inactive, Tau fluor cs inconclusive, Tau fibril ThT 13µM and TRb SRC2 PPI inactive.
`COc1ccc(NC(=O)c2cccnc2N2CCOCC2)cc1` gave Tau FP inhib inactive, TR SRC2 fluor cs inactive, Tau fluor cs inactive, RGS12 GoLoco inh inactive, Tau fibril ThT inactive and TRb SRC2 PPI inactive.
For O=C(CC1(O)C(=O)N(C/C=C/c2ccccc2)c2ccccc21)c1ccccn1 (centres undefined) the results were Tau FP inhib inactive, TR SRC2 fluor cs inactive, Tau fluor cs inactive, Tau fibril ThT inconclusive and TRb SRC2 PPI inactive.
`Nc1c(C(=O)Nc2ccc(S(=O)(=O)N3CCCC3)cc2)sc2nc3ccc(OC(F)(F)F)cc3cc12` gave Tau FP inhib inactive, TR SRC2 fluor cs inactive, Tau fluor cs inactive, RGS12 GoLoco inh inactive, Tau fibril ThT 5.6µM and TRb SRC2 PPI inactive.
`O=C(/C=C/c1cccs1)NC(=S)Nc1ccc(S(=O)(=O)Nc2ccccc2C(F)(F)F)cc1` gave Tau FP inhib inactive, TR SRC2 fluor cs inactive, Tau fluor cs inactive, RGS12 GoLoco inh inactive, Tau fibril ThT inactive and TRb SRC2 PPI inactive.
For Clc1ccc(C2[C@H]3CN(Cc4ccc(-c5ccccc5)cc4)[C@H](c4ccccc4)C34CC2(c2cccnc2)C4)cn1 (some centres undefined) the results were Tau FP inhib inactive, TR SRC2 fluor cs inactive, Tau fluor cs inactive, RGS12 GoLoco inh inactive, Tau fibril ThT inconclusive and TRb SRC2 PPI inactive.
`Cc1ccccc1C(=O)Nc1ccc2nc(Nc3cccc(C(F)(F)F)c3)cc(C)c2c1` gave Tau FP inhib inconclusive, TR SRC2 fluor cs inconclusive, Tau fluor cs 5.6µM[quencher], Tau fibril ThT inactive and TRb SRC2 PPI inactive.
Cn1cccc1C(=O)N1CCC2(CC1)CCN(c1cccc(-c3ccccc3)c1)CC2 was read as RGS12 GoLoco inh inactive.
Cc1nn(-c2ccccc2)c(N)c1-c1ccccc1 was read as Tau FP inhib inactive, TR SRC2 fluor cs inactive, Tau fluor cs inactive, RGS12 GoLoco inh inactive, Tau fibril ThT inactive and TRb SRC2 PPI inactive.
`Cc1cccc(N2C(=O)CS/C2=N\NC(=O)c2ccc(Cl)cc2)c1C` gave Tau FP inhib inactive, TR SRC2 fluor cs inactive, Tau fluor cs inactive, RGS12 GoLoco inh inactive, Tau fibril ThT inactive and TRb SRC2 PPI inactive.
O=C1NC(c2ccc(Cl)cc2)Nc2ccccc21 (centres undefined) was read as Tau FP inhib inactive, TR SRC2 fluor cs inactive, Tau fluor cs inactive, RGS12 GoLoco inh inactive, Tau fibril ThT inactive and TRb SRC2 PPI inactive.
Cc1cccc(-n2ncc3c(Nc4ccc(C)c(Cl)c4)ncnc32)c1 was read as Tau FP inhib 8.9µM, TR SRC2 fluor cs inactive, Tau fluor cs inconclusive, Tau fibril ThT inactive and TRb SRC2 PPI inactive.
Screening CC(=O)Nc1ccc(N2CCCC2)cc1 returned Tau FP inhib inconclusive, TR SRC2 fluor cs inactive, Tau fluor cs inconclusive, RGS12 GoLoco inh inactive, Tau fibril ThT 28µM and TRb SRC2 PPI inactive.
For Cn1c(N)c(C(=O)COC(=O)c2cc(-c3ccccc3)nc3ccccc23)c(=O)n(Cc2ccccc2)c1=O the results were Tau FP inhib 14µM, TR SRC2 fluor cs inactive, Tau fluor cs inconclusive, RGS12 GoLoco inh inactive, Tau fibril ThT inactive and TRb SRC2 PPI inactive.
For O=S(=O)(NCc1ccc(F)cc1)c1ccc2[nH]c3c(c2c1)CCCCC3 the results were Tau FP inhib inactive, TR SRC2 fluor cs inactive, Tau fluor cs 16µM[quencher], Tau fibril ThT inactive and TRb SRC2 PPI inactive.
CCN1C(=O)/C(=C2/C=Cc3ccccc3N2C)OC1=S was read as Tau FP inhib inactive, TR SRC2 fluor cs inactive, Tau fluor cs inactive, RGS12 GoLoco inh inactive, Tau fibril ThT 3.2µM and TRb SRC2 PPI inactive.
